Jurkat NFkB inh: lowers PMA/ionomycin-induced NF-kB signal in Jurkat cells; PMA/ionomycin-induced NF-kB luciferase reporter, luminescence; inhibition, % at 4 µM; 330,000 tested, 0.53% active; in the data active = inhibition above about 50%
Gli-Sufu block: blocks Gli-Sufu signaling in a luciferase reporter. Sufu-KO-LIGHT fibroblasts, Gli luciferase reporter luminescence. inhibition, % at 5 µM. 340,000 tested, 0.74% active. AID 588413;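 active = inhibition above about 55%, limit read from the data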;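 also: 0% = DMSO-treated cells and 100% = wells with medium but no cells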
SMARCA2 act: activators of SMARCA2 function | 370,000 tested, 1% active | activation, % at 9.1 µM | MG213 cells, MMTV-luciferase reporter, dexamethasone, overnight | AID 652017; in the data active = activation above about 7.8%;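 also: 0% = vehicle wells and 100% = reference activator wells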
697 NFkB inh: lowers PMA/ionomycin-induced NF-kB signal in 697 B cells. 330,000 tested, 0.33% active. inhibition, % at 4 µM. AID 435022. 697 B-cell NF-kB luciferase reporter, 16 h; in the data active = inhibition above about 35%
esBAF inh: inhibitors of esBAF chromatin remodeling in mouse ES cells. 350,000 tested, 2% active. reporter increase, % at 12.5 µM. Bmi1-luciferase knock-in reporter, 24 h; 100% = twice the neutral-well signal; in the data active = activation above about 40%; inconclusive = no clear call, values can overlap the other calls;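 also: 0% = median of the plate's neutral control wells and 100% = double that signal; a rise in the Bmi1 reporter signal indicates esBAF inhibition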
Jurkat NFkB conf: inhibitors of the PMA/ionomycin-induced NF-kB reporter in Jurkat cells, retest | shares compounds with Jurkat NFkB inh | Jurkat NF-kB luciferase, 16 h | inhibition, % at 4 µM | 2,700 tested, 27% active;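 active = inhibition reaching about 45% at 4 µM in either replicate, limit read from the data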;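 also: plate controls were PMA/ionomycin stimulated DMSO wells for no effect and unstimulated DMSO wells for full effect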
Active calls of the source: *. Compounds with a hit are over-represented: about 3.3% of the library has one in this group of screens.

Results for COc1cccc(/C=N/Nc2ncnc(Cl)c2N)c1O ?
Jurkat NFkB inh: 56.0*; Gli-Sufu block: 79.3*; SMARCA2 act: -2.5; 697 NFkB inh: -85.3; Jurkat NFkB conf: 12.7

Results for CCOc1cc(CNc2ccc3c(c2)OCCO3)cc(Br)c1OC ?
Jurkat NFkB inh: 58.7*; Gli-Sufu block: 0.4; SMARCA2 act: -6.2; 697 NFkB inh: 2.7; esBAF inh: -57.3; Jurkat NFkB conf: 14.7

What do the screens show for `CCCCNc1c(-c2ccc(SC3CCCCC3)cc2)nc2ccccn12`?
Jurkat NFkB inh: -177.7; Gli-Sufu block: -63.4; SMARCA2 act: 7.9*; 697 NFkB inh: -36.6; esBAF inh: 25.5; Jurkat NFkB conf: -100.2

What do the screens show for `Cc1ccc(S(=O)(=O)Nc2ccc3c(c2)C(=O)N([C@@H](C)CO)C[C@@H](C)[C@H](CN(C)Cc2ccc4c(c2)OCO4)O3)cc1`?
esBAF inh: -1.8

What do the screens show for `NC1=NC[C@H](c2ccccc2)N1CCc1cc(C(F)(F)F)cc(C(F)(F)F)c1`?
Jurkat NFkB inh: 71.0*; Gli-Sufu block: 20.8; SMARCA2 act: -0.3; 697 NFkB inh: -17.0; esBAF inh: -12.4; Jurkat NFkB conf: 13.1

How did C[C@H](CO)N1C[C@H](C)[C@H](CN(C)S(=O)(=O)c2cccs2)Oc2ccc(NC(=O)Cc3cn(C)c4ccccc34)cc2C1=O do in these assays?
esBAF inh: 0.5

What do the screens show for `COc1ccc(C(=O)c2ccc(Cl)cc2Cl)cc1`?
Jurkat NFkB inh: -14.1; Gli-Sufu block: -2.5; SMARCA2 act: 3.3; 697 NFkB inh: 1.4

How did CCOC(=O)C(=CNc1ccc(C)cc1C)C(=O)OCC do in these assays?
Jurkat NFkB inh: -1.3; Gli-Sufu block: -11.9; SMARCA2 act: 7.2; 697 NFkB inh: 28.2; esBAF inh: 3.1

Results for Oc1ccc(-c2csc(Nc3ncccn3)n2)cc1 ?
Jurkat NFkB inh: -158.9; Gli-Sufu block: -36.4; SMARCA2 act: 5.6; 697 NFkB inh: -207.6; esBAF inh: 28.3; Jurkat NFkB conf: -59.4

Results for C[C@H]1CN([C@@H](C)CO)S(=O)(=O)c2ccc(C3=CCCC3)cc2O[C@H]1CN(C)C(=O)C1CCCCC1 ?
esBAF inh: 5.4

What do the screens show for `Cc1nc2cc(NC(=O)c3ccc(Br)s3)ccc2s1`?
Jurkat NFkB inh: -220.9; Gli-Sufu block: -45.7; SMARCA2 act: 1.2; 697 NFkB inh: -14.5; esBAF inh: 70.3*; Jurkat NFkB conf: -55.2

What do the screens show for `Cc1ccc(S(=O)(=O)Nc2ccc(O)c3ccccc23)c(C)c1`?
Gli-Sufu block: 3.0; SMARCA2 act: -2.5; esBAF inh: -0.5

Results for COc1ccccc1-c1nnc(NC(=O)c2ccc3c(c2)OCO3)s1 ?
Jurkat NFkB inh: 57.0*; Gli-Sufu block: -19.1; SMARCA2 act: -4.2; 697 NFkB inh: 16.8; Jurkat NFkB conf: 5.4

Results for CCOc1ccc2ccccc2c1C(=O)N1CCN(c2ccccc2)CC1 ?
Jurkat NFkB inh: 67.7*; Gli-Sufu block: 6.5; SMARCA2 act: -1.5; 697 NFkB inh: -10.9; esBAF inh: -20.8; Jurkat NFkB conf: 8.9

How did O=C(NCCc1ccc(Cl)cc1)c1ccc2c(c1)OCCO2 do in these assays?
Jurkat NFkB inh: -168.5; Gli-Sufu block: -86.0; SMARCA2 act: 0.5; 697 NFkB inh: -222.7; esBAF inh: -1.4; Jurkat NFkB conf: -132.8

How did Cc1ccccc1OCc1nc2ccccc2c(=O)n1N do in these assays?
Jurkat NFkB inh: -37.8; Gli-Sufu block: -24.0; SMARCA2 act: 5.1; 697 NFkB inh: -11.1; esBAF inh: 28.0

What do the screens show for `Cc1ccc(C(=O)CC(=O)c2ccccc2)cc1`?
Jurkat NFkB inh: -133.4; Gli-Sufu block: -54.9; SMARCA2 act: 2.2; 697 NFkB inh: -160.3; esBAF inh: inconclusive

What do the screens show for `Cc1ccc(-n2nnc(-c3cc4ccccc4n3C)n2)cc1`?
Jurkat NFkB inh: -151.8; Gli-Sufu block: -109.5; SMARCA2 act: 5.5; 697 NFkB inh: -182.0; esBAF inh: 58.2*; Jurkat NFkB conf: -47.5

Results for CO[C@H]1CN(C)C(=O)c2ccc(NC(C)=O)cc2OC[C@H](C)N(S(=O)(=O)c2cn(C)cn2)C[C@H]1C ?
esBAF inh: -2.8

Results for CCOc1ccc(NS(=O)(=O)c2cc(NC(=O)c3ccc(C)cc3)ccc2Cl)cc1 ?
Jurkat NFkB inh: 52.7*; Gli-Sufu block: -8.5; SMARCA2 act: -4.0; 697 NFkB inh: -147.5; Jurkat NFkB conf: 34.2

What do the screens show for `CCCNC(=O)C(=O)NCCC1=CCCCC1`?
Jurkat NFkB inh: -2.5; Gli-Sufu block: -11.6; SMARCA2 act: -0.3; 697 NFkB inh: -9.0; esBAF inh: -9.9

How did O=C(Nc1nc2ccccc2c(=O)s1)c1ccco1 do in these assays?
Jurkat NFkB inh: 64.2*; Gli-Sufu block: 2.5; SMARCA2 act: -1.5; 697 NFkB inh: 31.0; esBAF inh: -3.1; Jurkat NFkB conf: 21.3

How did CCCCN(CCCC)c1ncnc2nc[nH]c12 do in these assays?
Jurkat NFkB inh: 14.0; Gli-Sufu block: -3.5; SMARCA2 act: -3.3; 697 NFkB inh: -1.2

What do the screens show for `COc1ccc(N(C(=O)c2ccccc2C)S(=O)(=O)c2cccs2)cc1`?
Jurkat NFkB inh: 66.5*; Gli-Sufu block: 46.5; SMARCA2 act: -0.8; 697 NFkB inh: -1.0; Jurkat NFkB conf: 47.7

Results for CCOC(=O)C1CCCN(C(=O)c2cc3c(-c4cccc(OC)c4)nn(C)c3s2)C1 (stereo not given) ?
Jurkat NFkB inh: 55.1*; Gli-Sufu block: -2.6; SMARCA2 act: -2.1; 697 NFkB inh: -14.7; esBAF inh: -1.1; Jurkat NFkB conf: 11.4

Results for CCn1cc(CNC(=O)c2ccc(OC3CCN(Cc4ccccn4)CC3)cc2)cn1 ?
Jurkat NFkB inh: 17.0; Gli-Sufu block: 14.1; SMARCA2 act: -3.3; 697 NFkB inh: -17.3; esBAF inh: 8.0

Results for COc1ccc(OC)c2c1C(=O)C(Cl)=C(Cl)C2=O ?
Jurkat NFkB inh: 60.3*; Gli-Sufu block: 16.8; SMARCA2 act: -9.1; 697 NFkB inh: -111.0; Jurkat NFkB conf: 67.8*

Results for C[C@H](CO)N1C[C@H](C)[C@H](CN(C)CC2CCOCC2)Oc2cc(C3=CCCC3)ccc2S1(=O)=O ?
esBAF inh: -1.8

What do the screens show for `Brc1ccc2c(c1)C(C1=NCCN1)c1ccccc1CS2` (stereo not given)?
Jurkat NFkB inh: 60.0*; Gli-Sufu block: 19.4; SMARCA2 act: 2.9; 697 NFkB inh: 0.9; Jurkat NFkB conf: 56.5*

What do the screens show for `Cn1c(/C=C/c2ccc([N+](=O)[O-])o2)nc2ccccc2c1=O`?
Jurkat NFkB inh: 81.7*; Gli-Sufu block: 82.1*; 697 NFkB inh: -34.9; esBAF inh: -80.3; Jurkat NFkB conf: 25.7

Assay outcomes as filed in PubChem.
